Laboratory results taken from the supplement of paper PMC13380429.

Tested on: Vero E6 infected with SARS-CoV-2
Experiment: inhibition of SARS-CoV-2 cytopathic effect; higher = more antiviral protection, active = above 15
Conditions: 48 h

Measured: inhibition of SARS-CoV-2 cytopathic effect

O=C1Nc2ccc(I)cc2C1=Cc1cc(Br)c(O)c(Br)c1
inactive: 1 nM 2.36% | 8.33 nM 0.05% | 100 nM 1.54% | 833.33 nM 2.76% | 10000 nM 8.55%

CCCCc1nc(Cl)c(CO)n1Cc1ccc(-c2ccccc2-c2nnn[nH]2)cc1 [losartan]
inactive: 1 nM 0.46% | 8.33 nM 1.87% | 100 nM -0.81% | 833.33 nM -2.88% | 10000 nM -1.4%

Cc1cc(C(N)=O)ccc1-n1c(CCC(=O)O)ccc1-c1ccc(-n2ccnc2)cc1
inactive: 1 nM -3.46% | 8.33 nM 2.86% | 100 nM 2.45% | 833.33 nM -1.56% | 10000 nM -2.98%

COC(=O)C1=C(C)NC(C)=C(C(=O)NCCCN2CCC(c3ccccc3)(c3ccccc3)CC2)C1c1ccc([N+](=O)[O-])cc1 (stereo not given)
inactive: 1 nM 1.77% | 8.33 nM 1.95% | 100 nM 0.45% | 833.33 nM 0.78%
active: 10000 nM 48.8%

c1ccc(CCCCN2CCC(c3ccccc3)CC2)cc1
inactive: 1 nM -1.33% | 8.33 nM -0.15% | 100 nM 2.71% | 833.33 nM 1.08% | 10000 nM -0.99%

CCN(C(C)=O)c1cccc(-c2ccnc3c(C#N)cnn23)c1
inactive: 1 nM -0.78% | 8.33 nM -1.57% | 100 nM -2.79% | 833.33 nM -0.59% | 10000 nM -0.53%

CC[C@H]1OC(=O)[C@@](C)(F)C(=O)[C@H](C)[C@@H](O[C@@H]2O[C@H](C)C[C@H](N(C)C)[C@H]2O)[C@](C)(OC)C[C@@H](C)C(=O)[C@H](C)[C@H]2N(CCCCn3cc(-c4cccc(N)c4)nn3)C(=O)O[C@]12C [solithromycin]
inactive: 1 nM 0.98% | 8.33 nM 0.59% | 100 nM 0.05% | 833.33 nM -0.9% | 10000 nM -4.38%

COc1cc2c(cc1OC)-c1cc3nc4ccccc4nc3n1C(C)(C)C2
inactive: 1 nM 2.63% | 8.33 nM 1.86% | 100 nM 1.86% | 833.33 nM -2.74% | 10000 nM -7.6%

O=C(O)CC/C=C\C[C@@H]1CO[C@H](c2ccccc2Cl)O[C@@H]1c1ccccc1O (racemic)
inactive: 1 nM 0.52% | 8.33 nM 1% | 100 nM -2.37% | 833.33 nM 0.59% | 10000 nM -2.08%

CN1C(=O)CN=C(c2ccccc2)c2cc(Cl)ccc21 [diazepam]
inactive: 1 nM -0.19% | 8.33 nM 0.35% | 100 nM 1.99% | 833.33 nM 0.56% | 10000 nM 0.22%

CCCCCCCCC(=O)N[C@H](CN1CCCC1)[C@H](O)c1ccc2c(c1)OCCO2
inactive: 1 nM 3.01% | 8.33 nM 0.25% | 100 nM 2.54% | 833.33 nM 1.06% | 10000 nM 9.9%

O=C(C1CC1)N1CC[C@@H](Cc2n[nH]c(=O)n2-c2ccc(-c3ccc4occc4c3)cc2)C1
inactive: 1 nM -1.12% | 8.33 nM -1.14% | 100 nM -1.43% | 833.33 nM -0.64% | 10000 nM -4.48%

N#Cc1ccc(C(c2ccc(C#N)cc2)n2cncn2)cc1 [letrozole]
inactive: 1 nM -1.89% | 8.33 nM 4.26% | 100 nM 0.11% | 833.33 nM -2.14% | 10000 nM -1.61%

CN(C)CCOC(c1ccccc1)c1ccccc1 [diphenhydramine]
inactive: 1 nM 0.83% | 8.33 nM 0.08% | 100 nM -0.85% | 833.33 nM 0.48% | 10000 nM -0.92%

N#C/C(=C\c1ccc(O)c(O)c1)C(=O)NCCCCc1ccccc1
inactive: 1 nM 0.51% | 8.33 nM 1.37% | 100 nM 1.91% | 833.33 nM 0.14% | 10000 nM -0.03%

CC(=O)N1CCC[C@H]1C(=O)N[C@@H](Cc1cnc[nH]1)C(=O)N[C@@H](CO)C(=O)N[C@@H](CS)C(=O)N[C@@H](CC(N)=O)C(N)=O
inactive: 1 nM 1.06% | 8.33 nM 0.67% | 100 nM 2.55% | 833.33 nM 2.87% | 10000 nM 3.86%

CC(C)CNc1ccnc(NCc2csc(-c3ccccc3)n2)n1
inactive: 1 nM 0.06% | 8.33 nM 1.07% | 100 nM 0.03% | 833.33 nM 0.39% | 10000 nM -2.77%

CCCCN(CCCC)CCC(O)c1cc2c(Cl)cc(Cl)cc2c2cc(C(F)(F)F)ccc12 (stereo not given) [halofantrine]
inactive: 1 nM -1.32% | 8.33 nM 2.28% | 100 nM 3.05% | 833.33 nM -1.63% | 10000 nM -1.68%

COc1ccc(-c2nc(N3CCOCC3)c3sc(CN(C)c4ncc(C(=O)NO)cn4)cc3n2)cn1
inactive: 1 nM -0.39% | 8.33 nM -5.36% | 100 nM -18.1% | 833.33 nM -20.7% | 10000 nM -21.4%

CC(C)(C)NCC(O)CSc1nc(-c2ccc(C(N)=O)s2)cs1 (stereo not given) [arotinolol]
inactive: 1 nM -12.3% | 8.33 nM -9.63% | 100 nM -11% | 833.33 nM -9.7% | 10000 nM -6.09%

OB1OCc2cc(F)ccc21 [tavaborole]
inactive: 1 nM -0.98% | 8.33 nM 1.46% | 100 nM -1.21% | 833.33 nM 2.11% | 10000 nM -2.53%

N[C@@H]1c2cccnc2[C@H](OC(=O)N2CCC(n3c(=O)[nH]c4ncccc43)CC2)CC[C@H]1c1cccc(F)c1F [rimegepant]
inactive: 1 nM -0.34% | 8.33 nM 1.65% | 100 nM -0.46% | 833.33 nM -1.15% | 10000 nM 0.55%

CN1C(CCl)Nc2cc(Cl)c(S(N)(=O)=O)cc2S1(=O)=O (stereo not given) [methyclothiazide]
inactive: 1 nM -0.11% | 8.33 nM 0.15% | 100 nM 1.53% | 833.33 nM 1% | 10000 nM 2.28%

[O-][n+]1ccccc1[S-].[O-][n+]1ccccc1[S-].[Zn+2] [pyrithione-zinc]
inactive: 1 nM 1.44% | 8.33 nM 0.32% | 100 nM 1.01% | 10000 nM -21.9%
active: 833.33 nM 29.9%

O=C(Nc1ccc(CN2CCOCC2)cc1)c1ccc(-c2cccc(Cl)c2)o1
inactive: 1 nM 0.42% | 8.33 nM -1.17% | 100 nM 0.17% | 833.33 nM 0.72% | 10000 nM -0.79%

Clc1cccc(N2CCNCC2)c1
inactive: 1 nM -1.68% | 8.33 nM -2.45% | 100 nM -0.72% | 833.33 nM -3.2% | 10000 nM -2.99%

CCN1CCCC1CNC(=O)c1cc(S(=O)(=O)CC)c(N)cc1OC (stereo not given) [amisulpride]
inactive: 1 nM 2.43% | 8.33 nM -1.75% | 100 nM 0.45% | 833.33 nM -2.32% | 10000 nM -1.76%

CN/C(=N\CCSCc1nc[nH]c1C)NC#N [cimetidine]
inactive: 1 nM 0.42% | 8.33 nM -1.81% | 100 nM -0.46% | 833.33 nM 2.3% | 10000 nM -1.84%

CC[C@H]1OC(=O)C[C@@H](O)[C@H](C)[C@@H](O[C@@H]2O[C@H](C)C[C@H](N(C)C)[C@H]2O)[C@@H](CC=O)C[C@@H](C)C(=O)/C=C/[C@]2(C)O[C@H]2[C@@H]1C [rosamicin]
inactive: 1 nM 1.84% | 8.33 nM 0.4% | 100 nM -1.22% | 833.33 nM 2.62% | 10000 nM 9.6%

Cc1ccc(NC(=O)C(C)C)cc1C1CCN(Cc2ccc(Oc3ccc(F)c(F)c3)cc2)CC1
inactive: 1 nM -0.1% | 8.33 nM -1.41% | 100 nM -2.07% | 833.33 nM -4.89% | 10000 nM -10.5%

Nc1ncn([C@@H]2O[C@H](CO)[C@@H](O)[C@H]2O)c(=O)n1 [azacitidine]
inactive: 1 nM -3.6% | 8.33 nM 0.66% | 100 nM 0.98% | 833.33 nM -0.22% | 10000 nM 0.95%

CC1=C(/C=C/C(C)=C/C=C/C(C)=C/C=C/C=C(C)/C=C/C=C(C)/C=C/C2=C(C)CCCC2(C)C)C(C)(C)CCC1 [beta-carotene]
inactive: 1 nM -0.41% | 8.33 nM 1.55% | 100 nM 1.56% | 833.33 nM 1.85% | 10000 nM -0.57%

N=C(N)c1ccc(/C=C/c2ccc(C(=N)N)cc2O)cc1 [hydroxystilbamidine]
inactive: 1 nM -3.2% | 8.33 nM -1.76% | 100 nM -5.12% | 833.33 nM -3.2% | 10000 nM -1.16%

C[C@H](CSC(=O)c1ccccc1)C(=O)N1C[C@@H](Sc2ccccc2)C[C@H]1C(=O)O [zofenopril-calcium]
inactive: 1 nM 0.93% | 8.33 nM -2.52% | 100 nM -3.63% | 833.33 nM -4.57% | 10000 nM -1.54%

CCCC1(CCC)CCC2(CCN(CCCN(CC)CC)C2)CC1 [atiprimod]
inactive: 1 nM -0.73% | 8.33 nM 0.69% | 100 nM 0.76% | 833.33 nM -4.7% | 10000 nM -26.6%

O=C(CBr)N1CC([N+](=O)[O-])([N+](=O)[O-])C1
inactive: 1 nM 1.69% | 8.33 nM -0.07% | 100 nM -1.43% | 833.33 nM -1.12% | 10000 nM 0.95%

Cc1cc(S(=O)(=O)O)c2c(C)ccc(C(C)C)cc1-2 [sodium-gualenate]
inactive: 1 nM -10.1% | 8.33 nM -5.96% | 100 nM -9.82% | 833.33 nM -7.07% | 10000 nM -0.7%

C=CC[N@@+]12CC[C@@]34c5ccccc5N5/C=C6/[C@H]7C[C@H]8[C@@]9(CC[N@@+]8(CC=C)C/C7=C/CO)c7ccccc7N(/C=C(/[C@@H](C[C@@H]31)/C(=C\CO)C2)[C@H]54)[C@@H]69 [alcuronium]
inactive: 1 nM 1.2% | 8.33 nM -0.77% | 100 nM -0.24% | 833.33 nM -0.81% | 10000 nM 4.13%
